Entries with a potency or affinity are not part of this list. Activity calls are given as the source filed them. No rule for the calls is given here.
experiment: HIV-1 Env-mediated cell fusion inhibitors, dose response, CCR5-tropic Env (AID 2279); details: CCR5-tropic HIV-1 Env, reporter read-out; series mostly up to 50 µM

outcome, inactive:
CC(C)CS(=O)(=O)C1=NN2C(=N)/C(=C\c3ccc(OC(=O)c4ccco4)cc3)C(=O)N=C2S1
CC(c1ccccc1)N1C(=O)c2ccc(C(=O)Nc3ccc(Br)cc3C(=O)O)cc2C1=O (centres undefined)
CSc1ccc(C(c2c(C(=O)O)[nH]c3ccccc23)c2c(C(=O)O)[nH]c3ccccc23)cc1
Cc1ccc(NS(=O)(=O)c2ccc(N/N=C/c3ccccc3OCC(=O)O)c([N+](=O)[O-])c2)c(C)c1
COc1ccc2c(c1)cc(C(=O)N/N=C/c1c(O)c(C(=O)O)cc3ccccc13)n2C
Cc1noc(NS(=O)(=O)c2ccc(NC(=O)Nc3ccc(Cl)c(Cl)c3)cc2)c1C
COc1cc(/C=C2/C(=O)NN(c3ccc(Cl)cc3)C2=O)ccc1OC(=O)c1ccco1
Cc1ccc(S(=O)(=O)Oc2ccc(/C=C3/C(=N)N4C(=NC3=O)SN=C4S(C)(=O)=O)cc2)cc1
COc1cc(/C=C2\C(=N)N3N=C(S(C)(=O)=O)SC3=NC2=O)ccc1OS(=O)(=O)c1ccccc1
CCOc1cc(/C=C2\SC(=S)N(C(C(=O)O)c3ccccc3)C2=O)ccc1O (centres undefined)
O=C(N/N=C/c1cc(Cl)cc([N+](=O)[O-])c1O)c1ccccc1NS(=O)(=O)c1cccs1
Cc1ccc(-c2nn(-c3ccccc3)cc2/C=C2\SC(=S)N(CC(=O)O)C2=O)cc1
O=C(O)c1cccc(-n2cccc2/C=C2/NC(=O)N(c3ccc(Cl)cc3)C2=O)c1
O=C1N=c2ccc(Br)cc2=C1c1sc(=S)n(NS(=O)(=O)c2ccccc2)c1O
O=C(O)c1cc(N2N=C(C(F)(F)F)/C(=C/C=C/c3ccco3)C2=O)ccc1Cl
O=C(O)CSc1cc(C(=O)c2ccccc2O)cn2c(=O)c3c4c(sc3nc12)CCCC4
CCS(=O)(=O)C1=NN2C(=N)/C(=C\c3ccc(OCCOc4cccc(OC)c4)c(OC)c3)C(=O)N=C2S1
O=C(O)CN1C(=O)/C(=C\c2cc(Br)ccc2OCc2ccc(Cl)cc2Cl)SC1=S
O=C(O)COc1ccccc1/C=N/NC(=O)CSc1nnc(SCc2cccc3ccccc23)s1
O=C(O)CSc1cc(C(=O)c2cc(F)ccc2O)cn2c(=O)c3c(-c4ccccc4)csc3nc12
CCOc1cc(/C=C2/C(=N)N3C(=NC2=O)SN=C3S(C)(=O)=O)ccc1OS(=O)(=O)c1ccccc1
CC1=C(C#N)C(=O)NC(=O)/C1=C\c1ccc(-c2cc(C)c(C)cc2[N+](=O)[O-])o1
COc1cc(Cl)cc(C(c2c(C(=O)O)[nH]c3ccccc23)c2c(C(=O)O)[nH]c3ccccc23)c1O
COc1cc(/C=C2/SC(=S)N(Cc3ccccc3)C2=O)ccc1OCC(=O)O
O=C(O)/C(CC(=O)c1ccc(Cl)cc1)=N/Nc1ccc([N+](=O)[O-])cc1[N+](=O)[O-]
CCS(=O)(=O)C1=NSC2=NC(=O)/C(=C\c3ccc(OS(=O)(=O)c4ccccc4)c(OC)c3)C(=N)N21
COc1cc(/C=C(\C#N)c2nc3ccc(C)cc3[nH]2)cc([N+](=O)[O-])c1O
CCc1nnc(NS(=O)(=O)c2ccc(NC(=O)/C=C/c3ccccc3Cl)cc2)s1
CCc1oc2ccccc2c1C(=O)c1cc(Br)c(O)c(Br)c1
Cc1c(CC(=O)O)c(=O)oc2c(C)c3occ(-c4ccc(Br)cc4)c3cc12
CCCOc1ccc(C(=O)NNC(=S)NC(=O)c2cc(-c3ccc(Cl)cc3)nc3ccccc23)cc1
Cc1ccc(C)c(S(=O)(=O)/N=C2\C=C(NS(=O)(=O)c3ccccc3)C(=O)c3ccccc32)c1
CCOc1cc(/C=N/NC(=O)c2ccc(-c3csc(Nc4ccc(C)cc4)n3)cc2)ccc1OCC(=O)O
O=c1/c(=C\c2cc([N+](=O)[O-])cc([N+](=O)[O-])c2O)sc2nc3ccccc3n12
